Sfp inh – qHTS Assay for Inhibitors of Bacillus subtilis Sfp phosphopantetheinyl transferase (PPTase); 4'-phosphopantetheinyl transferase ffp (Bacillus subtilis), Q9F4F7; Biochemical Sfp PPTase activity, qHTS; Potency, µM, usual class: inhibitors; actives 3.5% (n = 310,000);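 note: the enzyme is Sfp with the accession as filed and its product quenches rhodamine fluorescence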
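With Hepes-Na pH 7.6 buffer containing 10 mM MgCl2, Sfp (15 nM) modified BHQ-2-YbbR (12.5 uM) using rhodamine-CoA (5 uM). Two reads 30 minutes apart at 525/598 nm yielded each well's rate.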
JMJD2A Tudor – qHTS Assay for Inhibitors of JMJD2A-Tudor Domain; Lysine-specific demethylase 4A (Homo sapiens), O75164; AlphaScreen JMJD2A-Tudor / H3K4me3 peptide binding; Potency, µM (top dose mostly 114 µM), actives largely listed as inhibitors; actives 4.4% (n = 390,000); AID 504339, 2011; note: nearly all actives have a fitted effect of over 50% in size
ALOX12 inh – Primary qHTS assay for inhibitors of human arachidonate 12S-lipoxygenase (ALOX12): Round 2; Polyunsaturated fatty acid lipoxygenase ALOX12 (Homo sapiens), P18054; purified 12hLO, xylenol orange hydroperoxide absorbance; Potency, µM (titrated, usually from 108 µM), actives largely listed as inhibitors; actives 1.1% (n = 580,000); AID 1671190, 2021
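Purified human 12hLO (150 nM final) in 25 mM Hepes, 0.01% Triton X-100, pH 7.0 was preincubated 15 min at room temperature with compound. Then 40 uM arachidonic acid was added, 30 min. Hydroperoxide was read by Fe-XO absorbance ratio 573/405 nm.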
HP1b binding inh – HTS for Inhibitors of HP1-beta Chromodomain Interactions with Methylated Histone Tails | Chromobox protein homolog 1 (Homo sapiens), P83916 | AlphaScreen HP1-beta / biotin-H3K9me3 peptide binding | Potency, µM (series often up to 114 µM), hits mostly inhibitors | actives 0.56% (n = 390,000) | AID 540317, 2011; note: nearly all actives have a fitted effect of over 70% in size
Target sequence (P83916 whole entry, looked up): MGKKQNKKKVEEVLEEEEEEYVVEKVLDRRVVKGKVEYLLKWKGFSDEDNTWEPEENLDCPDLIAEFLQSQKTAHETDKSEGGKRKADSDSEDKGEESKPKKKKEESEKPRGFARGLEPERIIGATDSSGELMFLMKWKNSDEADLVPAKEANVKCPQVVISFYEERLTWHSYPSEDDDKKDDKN
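Compound inhibition of the preformed complex between 50 nM HP1-beta and 50 nM biotinylated H3K9me3 peptide was read by AlphaScreen. Buffer was PBS pH 7.4 with 0.01% Tween-20. Incubations ran 30 min at room temperature, with 10 ug/mL donor/acceptor beads.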
G9a block – qHTS Assay for Inhibitors of Histone Lysine Methyltransferase G9a; AID 504332, 2011; G9a H3K9 monomethylation, AlphaScreen, 2 h; Histone-lysine N-methyltransferase EHMT2 (Homo sapiens), Q96KQ7; Potency, µM (titrated, usually from 102 µM), most hits filed as inhibitors; actives 8.8% (n = 350,000); note: nearly all actives have a fitted effect of over 75% in size
Target sequence (Q96KQ7 913-1193 limits assumed): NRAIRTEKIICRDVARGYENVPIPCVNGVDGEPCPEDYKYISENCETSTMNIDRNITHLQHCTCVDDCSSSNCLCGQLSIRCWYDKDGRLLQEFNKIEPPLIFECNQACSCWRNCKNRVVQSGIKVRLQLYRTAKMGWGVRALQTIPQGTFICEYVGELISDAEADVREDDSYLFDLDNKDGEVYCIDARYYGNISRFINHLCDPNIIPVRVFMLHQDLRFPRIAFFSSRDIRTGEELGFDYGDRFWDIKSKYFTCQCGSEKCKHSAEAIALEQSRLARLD
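AlphaScreen detection with an anti-monomethyl H3K9 antibody quantified product after a 2 h room-temperature reaction containing 500 nM biotinylated H3K9 peptide, 20 µM SAM and 20 nM enzyme, which had been preincubated 15 min with compound.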
BAZ2B block – qHTS Assay for Inhibitors of BAZ2B; AID 504333, 2011; AlphaScreen BAZ2B-H3K14Ac peptide displacement; Bromodomain adjacent to zinc finger domain protein 2B (Homo sapiens), Q9UIF8; actives 4.4% (n = 360,000); Potency, µM (top dose mostly 114 µM), hits mostly inhibitors; note: nearly all actives have a fitted effect of over 60% in size
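Multi-concentration screen (max 110 uM) measuring displacement of acetylated histone H3 peptide from BAZ2B by AlphaScreen, using 50 nM protein, 50 nM peptide and 10 ug/mL streptavidin donor plus Ni-chelate acceptor beads.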
Each line names hits and unclear results; the compound was inactive in the other large screens. Compounds with a hit are over-represented: about 8.7% of the library has one in this group of screens. Calls come from the whole dose curve; as a rule, active = well fitted curve in the direction sought with a large enough effect; inconclusive = small, poorly fitted or top-dose-only effect, or another doubt; inactive = no such curve, though single readings can be large; an effect the other way counts as inactive or inconclusive.

O=C1c2cccn2CC(CNS(=O)(=O)Cc2ccccc2)N1Cc1ccccc1 (centres undefined)	none (no result: Sfp inh, JMJD2A Tudor, HP1b binding inh, G9a block, BAZ2B block)
O=C(CSc1nnc(C2CC2)n1Cc1ccccc1)c1cc2ccccc2o1	JMJD2A Tudor 56µM, G9a block 45µM
N#Cc1cccc(CN2CCC3(CC2)COCCN3C(=O)OCc2ccccc2)c1	none (no result: Sfp inh, JMJD2A Tudor, HP1b binding inh, G9a block, BAZ2B block)
CCN1CCOC(CC(=O)Nc2ccc([N+](=O)[O-])cc2)C1=O (centres undefined)	G9a block inconclusive
COC(=O)CN1C(=O)S/C(=C/c2ccc(N3CCCCC3)o2)C1=O	Sfp inh 7.1µM, JMJD2A Tudor 35µM, ALOX12 inh 45µM, HP1b binding inh inconclusive, BAZ2B block 45µM
C=CCOc1cccc(C2/C(=C(/O)c3ccc4c(c3)CC(C)O4)C(=O)C(=O)N2CCN2CCOCC2)c1 (centres undefined)	G9a block 50µM
CCOC(=O)CC(=O)Nc1ccc(Br)cc1C(=O)O	JMJD2A Tudor 56.2µM, G9a block inconclusive
CC(=C\c1ccco1)/C=C(\C#N)C(=O)NCCc1c[nH]c2ccccc12	JMJD2A Tudor inconclusive, ALOX12 inh inconclusive, G9a block 13µM, BAZ2B block inconclusive
CCCCCCSc1cc(-c2nc3cc(C)ccn3c2NCCCC)ccc1OC	JMJD2A Tudor inconclusive, ALOX12 inh inconclusive (no result: Sfp inh)
O=C(CSCc1cnn(-c2ccccc2)c1-n1cccc1)NCC1CCCO1 (centres undefined)	G9a block 50µM
COc1ccc(CN2C(=O)CO[C@H]3CN(C(=O)NCc4ccccc4)C[C@H]32)cc1	none (no result: Sfp inh, JMJD2A Tudor, HP1b binding inh, G9a block, BAZ2B block)
C/C(CC(=O)Nc1ccc(N(C)C)cc1)=N\NC(=O)c1ccncc1	G9a block 35µM
Cc1onc(-c2ccccc2)c1C(=O)NC(=S)NNC(=O)c1cc(-c2ccc(F)cc2)n[nH]1	ALOX12 inh 45µM, G9a block 50µM
COCCN1C(=O)CSC12CCN(C(=O)NCc1ccccc1)CC2	none (no result: Sfp inh, JMJD2A Tudor, HP1b binding inh, G9a block, BAZ2B block)
O=C(CCNC(=O)c1ccc(Cl)cc1)Nc1ccc(Cl)cc1F	none
CCOC(=O)c1cc2n(n1)CC(C)(C(=O)NCCC(C)C)N(CCc1cccs1)C2=O (centres undefined)	none (no result: Sfp inh, JMJD2A Tudor, HP1b binding inh, G9a block, BAZ2B block)
CCOc1ccccc1NC(=O)/C(C#N)=C/c1c(C)nn(-c2ccccc2)c1Cl	JMJD2A Tudor 44.7µM
O=C(NCc1ccc(N2CCCC2)nc1)c1cc(Cl)ccc1O	none (no result: Sfp inh, JMJD2A Tudor, HP1b binding inh, G9a block, BAZ2B block)
Cc1n[nH]c(=S)n1/N=C/c1ccc(-c2ccc(Cl)cc2)o1	none (no result: Sfp inh, G9a block, BAZ2B block)
Cn1cnc(S(=O)(=O)N2CCCC(C(=O)NCCCN3CCCCCC3)CCNC(=O)CC2)c1 (centres undefined)	none (no result: Sfp inh, JMJD2A Tudor, HP1b binding inh, G9a block, BAZ2B block)
CCOc1cccc(/C=N/N=C/c2cccc(OCC)c2O)c1O	none
CCn1c(C)cc(/C=C2/SC(=S)N(CC(=O)O)C2=O)c1C	ALOX12 inh inconclusive, G9a block 50µM
COC(=O)c1sc(N)c(C#N)c1C	ALOX12 inh 4.5µM (no result: Sfp inh, JMJD2A Tudor, HP1b binding inh, G9a block, BAZ2B block)
COc1ccc(C2/C=C\CN(C(=O)c3ccccc3)CC(=O)N2Cc2cccc(F)c2)cc1 (centres undefined)	ALOX12 inh inconclusive (no result: Sfp inh, G9a block, BAZ2B block)
Cc1ccc2nc(NNC(=O)c3ccc4c(c3)OCCO4)sc2c1	Sfp inh inconclusive, JMJD2A Tudor inconclusive, G9a block 11µM, BAZ2B block inconclusive
CCOC(=O)CN1C(=O)S/C(=C/c2ccc(N3CCCCC3)o2)C1=O	Sfp inh 14µM, JMJD2A Tudor 50µM, ALOX12 inh 7.9µM, G9a block 3.2µM
COc1ccc(CNCc2cn(-c3cccc(F)c3)nc2-c2ccc(C)o2)cc1	Sfp inh inconclusive, JMJD2A Tudor inconclusive, ALOX12 inh 45µM, G9a block 45µM, BAZ2B block inconclusive
N#C/C(=C\c1ccccc1)C(=O)Nc1ccccn1	none
Cc1c(Nc2scc(-c3ccccc3)[n+]2-c2ccccc2)c(=O)n(-c2ccccc2)n1C	Sfp inh inconclusive, JMJD2A Tudor 56µM, HP1b binding inh inconclusive, G9a block 28µM, BAZ2B block 50µM (no result: ALOX12 inh)
CC1CCC(C(=O)c2c(O)c3ccccc3oc2=O)CC1 (centres undefined)	G9a block 50µM
Cc1cc2cc(CNC(=O)Nc3ccccc3)ccc2[nH]1	JMJD2A Tudor inconclusive, G9a block inconclusive (no result: BAZ2B block)
CCc1nc(-c2ccc(OC3CCN(C(=O)Cc4cccc(OC)c4)C3)cc2)no1 (centres undefined)	none (no result: Sfp inh, JMJD2A Tudor, HP1b binding inh, G9a block, BAZ2B block)
CCOC(=O)c1[nH]c2ccccc2c1NC(=S)Nc1cccc(C)c1	JMJD2A Tudor inconclusive, ALOX12 inh inconclusive, G9a block 40µM, BAZ2B block inconclusive
O=C(N/N=C/c1cc(Cl)cc([N+](=O)[O-])c1O)c1cc(-c2ccccn2)nc2ccccc12	JMJD2A Tudor 45µM, HP1b binding inh inconclusive, BAZ2B block inconclusive
COc1ccc(CC2C(=O)OC(C)(C)OC2=O)cc1	JMJD2A Tudor 35µM, ALOX12 inh inconclusive, G9a block 40µM
COc1ccc(-c2cc3c(cn2)CN(Cc2ccccc2)CCN3)cc1OC	none (no result: Sfp inh, JMJD2A Tudor, HP1b binding inh, G9a block, BAZ2B block)
